# Source: PubChem BioAssay (Tox21)
# Records with an inconclusive call do not appear. Activity calls are given as the source filed them. Calls come from the whole dose curve; as a rule, active = well fitted cell-killing curve with a large enough effect in the repeat runs; inconclusive = weak or mixed curves, or effect the other way; inactive = no such curve, though single readings can be large or run the other way.
# Test: qHTS assay to identify small molecule agonists of the vitamin D receptor (VDR) signaling pathway - cell viability counter screen (AID 743224); note: nearly all actives have a fitted effect of over 50% in size
# Settings: VDR-bla HEK293T viability, CellTiter-Glo luminescence, 16 h; series mostly up to 62.6 µM; activity change, negative = cytotoxicity: at the top concentration
# Text: U.S. Tox21 Program National Center for Advancing Translational Sciences [NCATS] NIH Chemical Genomics Center [NCGC] U.S. Environmental Protection Agency [EPA] National Institutes of Environmental Health Sciences [NIEHS] National Toxicology Program [NTP] U.S. Food and Drug Administration [FDA] Tox21 Assay Overview: The vitamin D receptor (VDR), a member of nuclear hormone receptor superfamily, plays a critical role in calcium homeostasis and bone metabolism. It is also involved in cell differentiation and growth, and thrombogenicity. […] The cytotoxicity of the Tox21 compound library against the VDR-bla cell line was tested in parallel by measuring the cell viability using CellTiter-Glo assay (Promega, Madison, WI) in the same wells.
# Tox21 Assay Protocol Summary: VDR-bla cells were dispensed at 2,000 cells/6 uL/well into black wall/clear-bottom 1536-well plates using a Multidrop Combi (Thermo Fisher Scientific, Waltham, MA) dispenser. After the assay plates were incubated at a 37C and 5% CO2 for 4 h, 23 nL of compounds dissolved in DMSO, positive controls or DMSO only was transferred to the assay plate by a Pintool station (Kalypsys, San Diego, CA). The plates were incubated at 37C and 5% CO2 for 16 h. After 1 uL of LiveBLAzerTM B/G FRET substrate was added using a Bioraptr Flying Reagent Dispenser (FRD) workstation (Beckman Coulter, Indianapolis, IN, USA), the plates were incubated at room temperature for 2 h, and fluorescence intensity was measured by an Envision plate reader (PerkinElmer, Shelton, CT). For cell viability readout that measures cytotoxicity, 3 ul/well of CellTiter-Glo reagent was added into the assay plates using a FRD. After 30 min incubation at room temperature, the luminescence intensity in the plates was measured using a ViewLux (PerkinElmer) plate reader.
# % is set by controls: 0 for no effect and ±100 for the full control effect; potency is the fitted concentration of half-maximal effect.
Structure (SMILES),"activity change, negative = cytotoxicity",Potency
OC(c1ccccc1)(c1ccccc1)C1CCNCC1,-15.5% (inactive),–
CN1CCC(N(Cc2ccccc2)c2ccccc2)CC1,-28.9% (inactive),–
CC(CCc1ccccc1)NC(C)C(O)c1ccc(O)cc1 (stereo not given),-11.9% (inactive),–
CCCCOC(=O)c1ccccc1N,-0.489% [at 81.1 µM] (inactive),–
CCCCOP(=O)(O)OCCCC,8.57% (inactive),–
CC(C)CC#N,-7.92% [at 81.1 µM] (inactive),–
N#CCNCC#N,-0.864% (inactive),–
CCCCC(=O)Cl,1.16% [at 81.1 µM] (inactive),–
C1CCC(C2CCCCC2)CC1,-1.11% (inactive),–
CC(C)CC(N(C)C)C1(c2ccc(Cl)cc2)CCC1 (stereo not given),2.28% (inactive),–
CNC(=O)Oc1cccc(C(C)C)c1,-5.93% (inactive),–
ClC(Cl)Br,12% [at 81.1 µM] (inactive),–
CCOP(=O)(N=C1SCCS1)OCC,15.8% (inactive),–
CCN(Cc1ccc(Cl)nc1)/C(=C/[N+](=O)[O-])NC,3.79% (inactive),–
Cc1ncc(CNC(=O)N(CCCl)N=O)c(N)n1,10.8% (inactive),–
CCS(=O)(=O)C(C)(C)S(=O)(=O)CC,1.46% (inactive),–
C[N+](=O)[O-],8.69% (inactive),–
CC(CC(C#N)(c1ccccc1)c1ccccc1)N(C)C (stereo not given),-8.16% [at 81.1 µM] (inactive),–
CNC(=O)Oc1c(C(C)(C)C)cc(C)cc1C(C)(C)C,-17.6% (inactive),–
ClCCCN1CCN(c2cccc(Cl)c2)CC1,11.5% (inactive),–

Structure (SMILES),"activity change, negative = cytotoxicity",Potency
CC(Cl)(Cl)[N+](=O)[O-],6.81% (inactive),–
O=C1c2ccccc2C(=O)c2ccccc21,-1.06% [at 29.1 µM] (inactive),–
N#CC(CCc1ccc(Cl)cc1)(Cn1cncn1)c1ccccc1 (stereo not given),-16.8% (inactive),–
COc1cc(C[C@@H](C)N)c(OC)cc1C,-0.117% [at 81.1 µM] (inactive),–
N#CC(Cl)(Cl)Cl,-14% (inactive),–
c1cc[c]([Hg][c]2ccccc2)cc1,–,49 µM (active)
CCC(=O)C(CCN(C)C)(c1ccccc1)c1ccccc1,-8.59% (inactive),–
CN1CCN(C(=O)O[C@H]2c3nccnc3C(=O)N2c2ccc(Cl)cn2)CC1,13.5% (inactive),–
CN1CCC(O)(c2ccc(F)cc2)C(C(=O)c2ccc(F)cc2)C1 (stereo not given),-2.88% (inactive),–
O=C1CN=C(c2ccccc2)c2cc([N+](=O)[O-])ccc2N1,20.3% (inactive),–
CNNC,-1.8% [at 81.1 µM] (inactive),–
Nc1cc(Cl)ccc1O,-1.78% (inactive),–
O=C(Cc1ccccc1)OCc1ccccc1,2.94% [at 81.1 µM] (inactive),–
C[C@]1(O)CC[C@H]2[C@@H]3CCC4=CC(=O)CC[C@]4(C)[C@@]3(F)[C@@H](O)C[C@@]21C,15.6% [at 81.1 µM] (inactive),–
Cc1ccccc1CO[C@@H]1C[C@@]2(C(C)C)CC[C@]1(C)O2,-12.7% (inactive),–
ClC(Cl)C(Cl)Cl,13.7% [at 81.1 µM] (inactive),–
COP(=S)(OC)Oc1ccc(S(N)(=O)=O)cc1,8.43% (inactive),–
C=CC1CC=CCC1 (stereo not given),8.1% (inactive),–
CCNc1nc(NC(C)C)nc(OC)n1,0.42% (inactive),–
Nc1n[nH]c(N)n1,7.39% [at 81.1 µM] (inactive),–
